In PubChem BioAssay AID1405 (National Center for Advancing Translational Sciences (NCATS), 2008):
Records with an inconclusive call do not appear. Active and inactive are the calls of the source. Calls come from the whole dose curve.

Assay: Confirmation and Secondary Assays for Modulators of Hemoglobin Beta Chain Splicing at IVS2 654 and 705 loci
Settings: HeLa beta-globin IVS2-654 splicing GFP reporter, 48 h
Excerpt: NIH Chemical Genomics Center [NCGC]
NIH Molecular Libraries Screening Centers Network [MLSCN]
PI Name: Dr. Ryszard Kole
Modulation of Alternative Splicing as Therapy
Abnormal splicing is associated with a number of diseases, including cancer and genetic diseases such as cystic fibrosis, muscular dystrophy and beta-thalassemia. Alteration of disease associated splicing patterns provides a promising target for treatment. […] Mutations in the second intron of the b-globin gene at positions 654 or 705 are clinically relevant and cause mis-splicing which results in an out of frame gene product.
EGFP-654 HeLa Cells as screen system.
(§1) HeLa cell lines were stably transfected with a construct in which the EGFP (enhanced green fluorescent protein) cDNA was interrupted by the second intron of the beta-globin gene (IVS2-654). The ISV2 intron contains mutations which cause mis-splicing of EGFP and premature termination of EGFP which results in a nonfluorescent protein product. […] Expression of the transgene was driven by the CMV promoter. We concluded that a low molecular weight compound, which restored correct splicing of intron 2 would also generate functional EGFP protein, resulting in a fluorescent signal. Thus, the HeLa cells that express the EGFP-654 construct can be used for high throughput screening of a chemical library.
EGFP-705 HeLa Cells as screen system.
as §1, with “(IVS2-705).” for “(IVS2-654).”, “EGFP-705” for “EGFP-654”, “validation of splice site specificity of compounds identified in primary” for “high throughput”, “the ISV2 654 construct.” for “a chemical library.”
NCGC Assay Protocol Summary:
Confirmatory Screening. Freshly thawed HeLa EGFP-654 or EGFP-705 cells were seeded in 5 ul of optimem media (Invitrogen) containing 2 % fetal calf serum (Hyclone) and 1x penicillin/streptomycin (Invitrogen) at a concentration of 500 cells per well in 1536-well plates. Cells were incubated overnight at 37C in 5% CO2. The next day, cells were treated with DMSO, 500 nM antisense ISV2 654 (or 705) PNA control oligo, or library compound and allowed to grow at 37C in 5% CO2 for 2 days. The PNA oligo blocked the mutation site in the intron and allowed proper (wild type) splicing to occur, resulting in full length EGFP expression and also allowed for optimization of the assay parameters. Plates were read in the Acumen Explorer (TTP Labtech) using 488 nm laser excitation and 500-520 nm emission PMT filter in a 1 x 8 uM capture mode, and were read immediately after compound pinning (beta-globin-654-gfp-0hr), at 24 hours (beta-globin-654-gfp-24hr and beta-globin-705-gfp-24hr), and at 48 hours (beta-globin-654-gfp-48hr and beta-globin-705-gfp-48hr). Fluorescnet objects ranging in size from 5 to 250 uM were measured and the total peak GFP intensity for each well was used for data analysis. Cell death was measured by quantitating protease release by sick and dying cells using Promega's luminescent Cytotox-Glo reagent. Cells were treated with 2ul of Cytotox- Glo reagent incubated at room temperature for 5 minutes and read in the Viewlux plate reader with a 30 second integration time (beta-globin-654-protease-48hr and beta-globin-705-protease-48hr).
Keywords: Thalassemia, beta-thalassemia, beta-globin, EGFP, ISV2 654, ISV2 705, SSO, PNA, antisense, splicing, MLSMR, MLSCN, NIH Roadmap, qHTS, NCGC

Potency, active:
OCC1OC(n2cnc3c(=S)nc[nH]c32)C(O)C1O (stereo not drawn) 1.78 µM, Nc1nc(=S)c2ncn([C@H]3O[C@@H](CO)[C@@H](O)[C@@H]3O)c2[nH]1 1.26 µM, S=C1NC=NC2N=CNC12 (stereo not drawn) 1.58 µM, CCn1c(C)nc([N+](=O)[O-])c1Sc1ncnc2nc[nH]c12 2 µM, Nc1nc2n[nH]nc2c(=O)[nH]1 2.51 µM, Cn1cnc([N+](=O)[O-])c1Sc1ncnc2nc[nH]c12 2 µM, O=c1[nH]c(=O)n([C@@H]2O[C@H](CO)[C@@H](O)[C@H]2O)cc1F 3.98 µM, Nc1nc(=S)c2[nH]cnc2[nH]1 1.12 µM
